# Experimental data as given in the supplement of paper PMC9694430.
# Key:
# Assay in all cases: thermal shift delta Tm vs DMSO control; higher = stronger stabilization (binding)
# Details in all cases: 12.5 µM; protein concentration 2 µM
# LOC_OS02G45750-cb003 = test system: LOC_OS02G45750-cb003
# Summary of the method: (§1)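 Rice kinase domain constructs, made in E. coli and purified, were placed in 96-well plates at 2 μM in 19.5 μl of 100 mM potassium phosphate pH 7.5, 150 mM NaCl, 10% glycerol and 5 × SYPRO Orange, with compound in DMSO. A temperature ramp from 25°C to 95°C at 0.05°C/s was used for differential scanning fluorimetry. The melting temperature shift is a triplicate mean compared with DMSO-only protein, derived from Boltzmann fits.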
# LOC_OS02G54510-cb004 = test system: LOC_OS02G54510-cb004
# Summary of the method: as §1
# LOC_OS03G04050-cb001 = test system: LOC_OS03G04050-cb001
# Summary of the method: as §1
# LOC_OS03G12390-cb001 = test system: LOC_OS03G12390-cb001
# Summary of the method: as §1
# LOC_OS03G27990-cb004 = test system: LOC_OS03G27990-cb004
# Summary of the method: as §1
# LOC_OS03G50450-cb001 = test system: LOC_OS03G50450-cb001
# Summary of the method: as §1
# LOC_OS03G50810-cb003 = test system: LOC_OS03G50810-cb003
# Summary of the method: as §1
# LOC_OS04G35114-cb001 = test system: LOC_OS04G35114-cb001
# Summary of the method: as §1
# LOC_OS04G38480-cb003 = test system: T1, LOC_OS04G38480-cb003
# T1 sequence (whole entry): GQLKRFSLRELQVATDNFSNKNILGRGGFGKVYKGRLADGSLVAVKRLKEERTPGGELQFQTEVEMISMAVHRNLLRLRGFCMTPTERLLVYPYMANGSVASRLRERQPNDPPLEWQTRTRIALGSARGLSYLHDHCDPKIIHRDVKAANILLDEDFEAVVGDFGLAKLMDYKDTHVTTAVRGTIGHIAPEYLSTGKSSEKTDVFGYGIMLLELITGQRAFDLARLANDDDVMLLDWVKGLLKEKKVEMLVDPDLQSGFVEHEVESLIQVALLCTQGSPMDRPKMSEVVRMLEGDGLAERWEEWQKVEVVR
# Summary of the method: as §1
# LOC_OS04G41100-cb001 = test system: T2, LOC_OS04G41100-cb001
# T2 sequence (whole entry): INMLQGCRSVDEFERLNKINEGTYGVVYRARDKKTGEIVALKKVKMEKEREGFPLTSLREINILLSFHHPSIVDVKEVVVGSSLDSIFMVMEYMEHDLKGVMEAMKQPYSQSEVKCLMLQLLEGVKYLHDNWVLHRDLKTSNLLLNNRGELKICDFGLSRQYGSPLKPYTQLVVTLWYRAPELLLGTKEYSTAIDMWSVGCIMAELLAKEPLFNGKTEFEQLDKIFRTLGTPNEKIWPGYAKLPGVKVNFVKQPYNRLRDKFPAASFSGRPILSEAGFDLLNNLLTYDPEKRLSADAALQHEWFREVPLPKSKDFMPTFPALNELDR
# Summary of the method: as §1
# 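Further: purified Escherichia coli-expressed rice kinase domain construct.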
structure (smiles),measurement,setting,value
C#Cc1cccc(Nc2ncnc3cc(OCCOC)c(OCCO)cc23)c1,thermal shift delta Tm,LOC_OS02G45750-cb003,3.92 °C
same,thermal shift delta Tm,LOC_OS02G54510-cb004,0.67 °C
same,thermal shift delta Tm,LOC_OS03G04050-cb001,0.26 °C
same,thermal shift delta Tm,LOC_OS03G12390-cb001,2.39 °C
same,thermal shift delta Tm,LOC_OS03G27990-cb004,0.08 °C
same,thermal shift delta Tm,LOC_OS03G50450-cb001,0.13 °C
same,thermal shift delta Tm,LOC_OS03G50810-cb003,0.83 °C
same,thermal shift delta Tm,LOC_OS04G35114-cb001,6.33 °C
same,thermal shift delta Tm,LOC_OS04G38480-cb003,1.21 °C
same,thermal shift delta Tm,LOC_OS04G41100-cb001,0.13 °C
O=C1NC(=O)[C@@H](c2cn3c4c(cccc24)CCC3)[C@@H]1c1c[nH]c2ccccc12 [Tivantinib (ARQ 197)],thermal shift delta Tm,LOC_OS02G45750-cb003,0.51 °C
same,thermal shift delta Tm,LOC_OS02G54510-cb004,0.03 °C
same,thermal shift delta Tm,LOC_OS03G04050-cb001,0.44 °C
same,thermal shift delta Tm,LOC_OS03G12390-cb001,-0.01 °C
same,thermal shift delta Tm,LOC_OS03G27990-cb004,0.43 °C
same,thermal shift delta Tm,LOC_OS03G50450-cb001,0.17 °C
same,thermal shift delta Tm,LOC_OS03G50810-cb003,0.07 °C
same,thermal shift delta Tm,LOC_OS04G35114-cb001,0.51 °C
same,thermal shift delta Tm,LOC_OS04G38480-cb003,0.13 °C
same,thermal shift delta Tm,LOC_OS04G41100-cb001,0.36 °C
Fc1ccc2[nH]ccc2c1-c1nc(N2CCOCC2)c2sc(CN3CCN(CC4CC4)CC3)cc2n1,thermal shift delta Tm,LOC_OS02G45750-cb003,0 °C
same,thermal shift delta Tm,LOC_OS02G54510-cb004,-0.03 °C
same,thermal shift delta Tm,LOC_OS03G04050-cb001,0.21 °C
same,thermal shift delta Tm,LOC_OS03G12390-cb001,0.01 °C
same,thermal shift delta Tm,LOC_OS03G27990-cb004,0 °C
same,thermal shift delta Tm,LOC_OS03G50450-cb001,-0.17 °C
same,thermal shift delta Tm,LOC_OS03G50810-cb003,1.38 °C
same,thermal shift delta Tm,LOC_OS04G35114-cb001,0.63 °C
same,thermal shift delta Tm,LOC_OS04G38480-cb003,0.91 °C
same,thermal shift delta Tm,LOC_OS04G41100-cb001,0.18 °C
Nc1ncnc2n[nH]c(Nc3ccc(F)cc3)c12,thermal shift delta Tm,LOC_OS02G45750-cb003,4.8 °C
same,thermal shift delta Tm,LOC_OS02G54510-cb004,0.26 °C
same,thermal shift delta Tm,LOC_OS03G04050-cb001,0.25 °C
same,thermal shift delta Tm,LOC_OS03G12390-cb001,2.15 °C
same,thermal shift delta Tm,LOC_OS03G27990-cb004,3.38 °C
same,thermal shift delta Tm,LOC_OS03G50450-cb001,0.1 °C
same,thermal shift delta Tm,LOC_OS03G50810-cb003,0.92 °C
same,thermal shift delta Tm,LOC_OS04G35114-cb001,5.47 °C
same,thermal shift delta Tm,LOC_OS04G38480-cb003,0.62 °C
same,thermal shift delta Tm,LOC_OS04G41100-cb001,0.32 °C
C[C@@H]1COC(Nc2ccc3ncnc(Nc4ccc(OCc5nccs5)c(Cl)c4)c3c2)=N1 [Varlitinib],thermal shift delta Tm,LOC_OS02G45750-cb003,1.53 °C
same,thermal shift delta Tm,LOC_OS02G54510-cb004,0.27 °C
same,thermal shift delta Tm,LOC_OS03G04050-cb001,0.48 °C
same,thermal shift delta Tm,LOC_OS03G12390-cb001,0.13 °C
same,thermal shift delta Tm,LOC_OS03G27990-cb004,0.32 °C
same,thermal shift delta Tm,LOC_OS03G50450-cb001,0.46 °C
same,thermal shift delta Tm,LOC_OS03G50810-cb003,0.41 °C
same,thermal shift delta Tm,LOC_OS04G35114-cb001,1.59 °C
same,thermal shift delta Tm,LOC_OS04G38480-cb003,1.56 °C
same,thermal shift delta Tm,LOC_OS04G41100-cb001,0.59 °C
C[C@@H](Oc1cc(-n2cnc3ccc(CN4CCN(C)CC4)cc32)sc1C(N)=O)c1ccccc1C(F)(F)F,thermal shift delta Tm,LOC_OS02G45750-cb003,0.36 °C
same,thermal shift delta Tm,LOC_OS02G54510-cb004,-0.15 °C
same,thermal shift delta Tm,LOC_OS03G04050-cb001,0.2 °C
same,thermal shift delta Tm,LOC_OS03G12390-cb001,-0.35 °C
same,thermal shift delta Tm,LOC_OS03G27990-cb004,-0.09 °C
same,thermal shift delta Tm,LOC_OS03G50450-cb001,-0.03 °C
same,thermal shift delta Tm,LOC_OS03G50810-cb003,0.55 °C
same,thermal shift delta Tm,LOC_OS04G35114-cb001,2.11 °C
same,thermal shift delta Tm,LOC_OS04G38480-cb003,0.27 °C
same,thermal shift delta Tm,LOC_OS04G41100-cb001,0.39 °C
CN1CCC(COc2cnc(-c3cccc(Cn4nc(-c5cccc(C#N)c5)ccc4=O)c3)nc2)CC1,thermal shift delta Tm,LOC_OS02G45750-cb003,-0.03 °C
same,thermal shift delta Tm,LOC_OS02G54510-cb004,-0.06 °C
same,thermal shift delta Tm,LOC_OS03G04050-cb001,0.23 °C
same,thermal shift delta Tm,LOC_OS03G12390-cb001,-0.02 °C
same,thermal shift delta Tm,LOC_OS03G27990-cb004,0.03 °C
same,thermal shift delta Tm,LOC_OS03G50450-cb001,0.11 °C
same,thermal shift delta Tm,LOC_OS03G50810-cb003,0.09 °C
same,thermal shift delta Tm,LOC_OS04G35114-cb001,1.33 °C
same,thermal shift delta Tm,LOC_OS04G38480-cb003,0.26 °C
same,thermal shift delta Tm,LOC_OS04G41100-cb001,0.35 °C
CC1=C(C(=O)Nc2ccc3[nH]ncc3c2)C(c2ccc(F)cc2)NC(=O)N1 (stereo not given),thermal shift delta Tm,LOC_OS02G45750-cb003,0.98 °C
same,thermal shift delta Tm,LOC_OS02G54510-cb004,0.18 °C
same,thermal shift delta Tm,LOC_OS03G04050-cb001,0.57 °C
same,thermal shift delta Tm,LOC_OS03G12390-cb001,0.72 °C
same,thermal shift delta Tm,LOC_OS03G27990-cb004,0.46 °C
same,thermal shift delta Tm,LOC_OS03G50450-cb001,0.58 °C
same,thermal shift delta Tm,LOC_OS03G50810-cb003,0.64 °C
same,thermal shift delta Tm,LOC_OS04G35114-cb001,0.48 °C
same,thermal shift delta Tm,LOC_OS04G38480-cb003,1.84 °C
same,thermal shift delta Tm,LOC_OS04G41100-cb001,0.33 °C
CN1CCN(S(=O)(=O)c2ccc(-c3cnc(N)c(C(=O)Nc4cccnc4)n3)cc2)CC1,thermal shift delta Tm,LOC_OS02G45750-cb003,3.58 °C
same,thermal shift delta Tm,LOC_OS02G54510-cb004,0.11 °C
same,thermal shift delta Tm,LOC_OS03G04050-cb001,0.29 °C
same,thermal shift delta Tm,LOC_OS03G12390-cb001,1.18 °C
same,thermal shift delta Tm,LOC_OS03G27990-cb004,0.73 °C
same,thermal shift delta Tm,LOC_OS03G50450-cb001,0.63 °C
same,thermal shift delta Tm,LOC_OS03G50810-cb003,0.87 °C
same,thermal shift delta Tm,LOC_OS04G35114-cb001,2.43 °C
same,thermal shift delta Tm,LOC_OS04G38480-cb003,1.65 °C
same,thermal shift delta Tm,LOC_OS04G41100-cb001,0.85 °C
